PubChem BioAssay AID540276 (National Center for Advancing Translational Sciences (NCATS), 2011)
“And” between values parts separate entries of the source, which are not always exact repeats. Equal values may be shown once. Among all 300,000 compounds or so, about 5,400 (1.8%) were called active. Roughly 28% stayed inconclusive and do not appear here. This excerpt belongs to a sample that is enriched for actives. A number with no mark means an inactive call. The call rests on the fitted dose curve; tested in HEK293 cells.

test: qHTS for inhibitors of binding or entry into cells for Marburg Virus; settings: Marburg virus pseudotyped entry inhibition, cell reporter; series mostly up to 37.8 µM; activity change, negative = inhibition: at the top concentration
On the % scale 0 is the no-effect control and ±100 the full control effect; potency means the concentration at half of the fitted maximal effect.

| SMILES | Potency | activity change, negative = inhibition |
| --- | --- | --- |
| O=C(COC(=O)COc1ccccc1F)Nc1cccc(S(=O)(=O)N2CCCCC2)c1 |  | -2.27% |
| CSc1nc2ccc(C)cc2c(=O)n1-c1cccnc1 |  | 0.18% [at 46.1 µM] |
| CCn1cc(C(=O)O)c(=O)c2c1N=C(C)CC2 |  | -24% |
| O=c1c2cc3c(=O)n(CC4CCCO4)c(=O)c3cc2c(=O)n1CC1CCCO1 (stereo not given) |  | -3.19% |
| COc1ccccc1N1CCC(N2CCN(CC(C)(C)C)C(CCO)C2)CC1 (stereo not given) |  | -13.7% [at 46.1 µM] |
| COc1ccc(N2CCN(S(=O)(=O)c3cc(Br)cnc3N)CC2)cc1 |  | 14.7% [at 46.1 µM] |
| CC(=O)OC[C@H]1O[C@H](CCO/N=C(\C)CCN2CCCCc3nc(C)c(C)cc32)C=C[C@@H]1OC(C)=O |  | 16.2% [at 14.2 µM] |
| CCOC(=O)C1=C(c2ccccc2)Nc2ncnn2C1c1ccc(Cl)cc1 (stereo not given) |  | 4.14% [at 46.1 µM] |
| COc1ccc(CCNC(=S)N2CCN(S(=O)(=O)c3ccc(Cl)cc3)CC2)cc1 |  | -1.3% |
| Cc1cc(Br)ccc1NC(=O)c1cnc(N2CCN(c3ccccn3)CC2)c2ccccc12 | 9.2 µM (active) |  |
| c1ccc(-c2ccccc2OCCN2CCCCC2)cc1 | 14.6 µM (active) |  |
| CC(C)C(=O)OCC(=O)Nc1ccc2c(c1)CCC2 |  | -11% [at 46.1 µM] |
| Cc1cccc(-c2nnc(SCC(=O)O)n2Cc2ccccc2)c1 |  | 11.9% [at 46.1 µM] |
| O=C(OCC(=O)N1CCN(C(=O)c2ccco2)CC1)c1c(Cl)cccc1Cl |  | 22.8% |
| COC(=O)N(C)C1=C(C(=O)N2CCOCC2)CCCC1 |  | -9.8% |
| COc1ccc(Oc2c(Cl)cnn(-c3ccccc3)c2=O)cc1 | 10 µM (active) |  |
| CSc1ccc(S(=O)(=O)N2CCC(C(=O)NCc3ccncc3)CC2)cc1 |  | 19% [at 46.1 µM] |
| O=C(NNC(=O)c1ccc(Cl)nc1)c1ccc(Br)cc1 |  | -3.9% [at 46.1 µM] |
| NC(=S)NN=C1CCCC(C(F)(F)F)C1 (stereo not given) |  | -2.75% |
| CC1(C)CC(=O)c2ccc(O)cc2O1 |  | -6.25% [at 46.1 µM] |
| COCCNC(=O)COc1ccc(N(C)S(=O)(=O)c2ccc3ccccc3c2)cc1 |  | 9.59% [at 46.1 µM] |
| COc1cnn(-c2ccc([N+](=O)[O-])cc2)c(=O)c1Cl |  | -1.22% |
| CC(=O)c1ccc(NC(=O)c2ccc3c(Cl)c4c(nc3c2)CCCC4)cc1 |  | 4.19% |
| COc1cc(/C=C2/C(=O)NN(c3ccc(F)cc3)C2=O)cc([N+](=O)[O-])c1O | 3.55 µM (active) |  |
| CC12CCCCC1=CC(=O)CC2 (stereo not given) |  | 8.83% |
| Cc1cc(C(=O)N/N=C/c2ccccn2)c2ccccc2n1 |  | 12.2% [at 46.1 µM] |
| CCN(CC)CCn1c2ccc(Cl)cc2c2nc(C)sc21 |  | -57.9% |
| NC(=O)C1(N2CCCC2)CCN(Cc2ccccc2)CC1 |  | -9.61% |

| SMILES | Potency | activity change, negative = inhibition |
| --- | --- | --- |
| Cc1ccc(CN(C(=O)c2sc3ccccc3c2Cl)C2CCS(=O)(=O)C2)cc1 (stereo not given) |  | -19.4% |
| O=C(COC(=O)c1ccc(O)cc1O)NC(=O)c1ccccc1 |  | 8.59% [at 46.1 µM] |
| COc1ccc(S(=O)(=O)NCc2cccnc2)cc1NC(=O)c1ccc(C)cc1 |  | 3.55% |
| COc1ccc2c(c1)c(=Cc1ccc(N(C)C)cc1)c1cc(-c3ccccc3)[n+](C)n12 | 4.47 µM (active) |  |
| Cc1nc(N)nc(Cl)c1CCC1OCCO1 |  | 0.143% [at 46.1 µM] |
| COc1ccc(Cc2nc3ccc(C(=O)NCC4CCOCC4)cc3o2)cc1OC |  | 1.26% |
| Cc1ccc(S(=O)(=O)N2CCN=C2SCc2c(F)cccc2Cl)cc1 | inactive |  |
| Cc1ccnc(NC(=O)c2ccoc2C)c1 |  | 10.2% |
| CCCCCCCCn1c2c(c(=N)c3c1CCC3)CCCC2 | 5.01 µM (active) |  |
| Cc1ccc(OCC(=O)N/N=C\c2ccco2)c(C)c1 |  | 6.47% |
| CCOC(=O)c1ccc(N2C(=O)c3n[nH]c(-c4ccco4)c3C2c2ccc(O)cc2)cc1 (stereo not given) | 11.2 µM (active) |  |
| COCC(=O)Nc1ccc(Br)cc1 |  | 37.7% |
| CC(=O)Oc1ccccc1[C@@H]1OC(=O)c2ccccc2N1C(C)=O |  | -23.5% |
| Cc1nn(-c2ccc(F)cc2)c(Cl)c1/C=C(/CCC(=O)O)c1nc2ccccc2s1 |  | 13.4% |
| O=C1CC(c2ccccc2)C(c2ccccc2)=NN1 (stereo not given) |  | 0.609% [at 46.1 µM] |
| CCOC(=O)N1CCN(C(=O)C2CCCN(c3ncnc4c3sc3cccc(F)c34)C2)CC1 (stereo not given) |  | -6.64% [at 46.1 µM] |
| CC(=O)c1ccc(N2CCN(C(=O)CCc3ccccc3)CC2)cc1 |  | 27.7% |
| CNCC[C@H](Oc1ccc(C(F)(F)F)cc1)c1ccccc1 | 10.3 µM (active) and 7.08 µM (active) |  |
| COC1=CC(=O)OC(C)(c2ccccc2)C1 (stereo not given) |  | 2.7% [at 46.1 µM] |
| CC(C)c1ccc(-c2noc(C3CCCN(S(C)(=O)=O)C3)n2)cc1 (stereo not given) |  | -30.6% |
| COc1ccc(/C=C/c2noc(-c3ccccc3O)n2)cc1OC |  | -4.78% [at 46.1 µM] |
| Cc1ccc(NC(=O)CCN2CCc3ccccc3C2)cc1 |  | -4.11% |
| Cc1ccc(S(=O)(=O)NC2CCCCCC2)cc1 |  | 7.12% |
| CC1CN(C(=S)SCC(=O)c2ccccc2)CC(C)O1 (stereo not given) |  | -3.47% |
| O=C1N=CC(F)C(=O)N1 (stereo not given) |  | -4.74% |
| CCOC(=O)c1cn(Cc2cccc(C)c2)nn1 | 3.98 µM (active) |  |
| Cc1cc(S(=O)(=O)Nc2ccc(C(=O)NCC(c3ccco3)N3CCCC3)cc2)ccc1F (stereo not given) |  | -28% [at 46.1 µM] |
